BAZ2B inh – inhibitors of human BAZ2B bromodomain; Q9UIF8; AlphaScreen BAZ2B-H3K14Ac peptide displacement; Potency, µM (series often up to 114 µM), most hits filed as inhibitors; actives 4.4% (n = 360,000); AID 504333; also: nearly all actives have a fitted effect of over 60% in size
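Multi-concentration screen (max 110 uM) measuring displacement of acetylated histone H3 peptide from BAZ2B by AlphaScreen, using 50 nM protein, 50 nM peptide and 10 ug/mL streptavidin donor plus Ni-chelate acceptor beads.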
HP1b binding inh – blocks HP1-beta chromodomain binding to methylated histone tails; actives 0.56% (n = 390,000); Potency, µM (top dose mostly 114 µM), most hits filed as inhibitors; AlphaScreen HP1-beta / biotin-H3K9me3 peptide binding; also: nearly all actives have a fitted effect of over 70% in size
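AlphaScreen: HP1-beta (50 nM) preformed 30 min with biotin-H3(1-18)K9me3 peptide (50 nM) in PBS pH 7.4, 0.01% Tween-20. Compound added for 30 min at RT, then streptavidin donor/nickel chelate acceptor beads (10 ug/mL) for 30 min.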
L3MBTL1 inh – L3MBTL1 (human) inhibition; Potency, µM (highest dose often 57.1 µM), hits mostly inhibitors; actives 0.66% (n = 230,000); Q9Y468; AlphaScreen L3MBTL1–H3K9me1 peptide binding; AID 485360; also: nearly all actives have a fitted effect of over 60% in size
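Displacement of a biotinylated histone H3(1-15) peptide monomethylated at Lys9 (75 nM) from L3MBTL1 (50 nM) was measured by AlphaScreen after a 30 min room-temperature compound incubation; cefsulodin titration served as intraplate control.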
Sfp inh – inhibitors of Bacillus subtilis Sfp phosphopantetheinyl transferase; AID 1490; Q9F4F7; Biochemical Sfp PPTase activity, qHTS; Potency, µM, actives largely listed as inhibitors; actives 3.5% (n = 310,000);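 also: the enzyme is Sfp with the accession as filed and its product quenches rhodamine fluorescence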
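Buffer: 50 mM Hepes-Na pH 7.6, 10 mM MgCl2, 0.01% Nonidet P-40, 0.01% BSA. Enzyme 15 nM, pre-exposed to compound 15 min; substrates then added and fluorescence change tracked over 30 min.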
G9a block – blocks human histone lysine methyltransferase G9a; AID 504332; G9a H3K9 monomethylation, AlphaScreen, 2 h; Potency, µM (highest dose often 102 µM), hits mostly inhibitors; actives 8.8% (n = 350,000); also: nearly all actives have a fitted effect of over 75% in size
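Methyltransferase reactions run at room temperature for 2 h (20 nM enzyme, 500 nM biotin-H3K9 peptide, 20 uM SAM) after a 15 min compound preincubation; product detected by AlphaScreen beads and anti-H3K9me1 antibody.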
JMJD2A Tudor inh – inhibitors of human JMJD2A Tudor domain; O75164; AlphaScreen JMJD2A-Tudor / H3K4me3 peptide binding; Potency, µM (top dose mostly 114 µM), usual class: inhibitors; actives 4.4% (n = 390,000); also: nearly all actives have a fitted effect of over 50% in size
A number is an active result; i = inactive; ? = inconclusive; nt = no result shown; ! = not confirmed by another sample; [ ] = another dose, or the depositor's remark. Only some compounds are listed: those with a hit (about 12% of all), similar ones and a draw of the others. Calls follow the shape of the dose curve; as a rule, active = well fitted curve in the direction sought with a large enough effect; inconclusive = small, poorly fitted or top-dose-only effect, or another doubt; inactive = no such curve, though single readings can be large; an effect the other way counts as inactive or inconclusive.

SMILES	BAZ2B inh	HP1b binding inh	L3MBTL1 inh	Sfp inh	G9a block	JMJD2A Tudor inh
CC1S/C(=N/N=C/c2cccc([N+](=O)[O-])c2)NC1=O (stereo not given)	?	i	i	i	13µM	i
CCCN(CCO)C1CCN(CCc2ccccc2)CC1	i	i	nt	i	50µM	i
COC(=O)C1=C(C)N(C)C(=O)NC1c1cccc2ccccc12 (stereo not given)	i	i	i	i	i	i
COc1cccc(-n2c(SCC(N)=O)nc3c([nH]c4ccccc43)c2=O)c1	i	i	nt	20µM	i[12.7 µM]	i
CCCC[n+]1c2ccccc2cc2ccccc21	56µM	i	nt	?	1.3µM	40µM
CC1CCN(CCOc2ccc(Cl)c(Cl)c2)CC1	i	?	i	i	?	10µM
COc1cc(CN2CCCCCC2)cc(OC)c1OC	?	?	i	i	32µM	5µM
Cc1ccc(NCc2nnc(SCC(=O)Nc3cccc(O)c3)n2CC2CCCO2)c(C)c1 (stereo not given)	?	i	i	i	56µM	?
Cc1cc(N2C(=O)C(O)=C(C(=O)c3ccco3)C2c2cccc(Cl)c2)no1 (stereo not given)	?	i	nt	i	i[0.0925 µM]	i
Oc1c(Cl)cc(CN2CCCCC2)c2cccnc12	3.5µM	nt	nt	i	i[2.33 µM]	nt
CC1(C)OC(C(O)(c2cc(C(F)(F)F)cc(C(F)(F)F)c2)c2cc(C(F)(F)F)cc(C(F)(F)F)c2)C(C(O)(c2cc(C(F)(F)F)cc(C(F)(F)F)c2)c2cc(C(F)(F)F)cc(C(F)(F)F)c2)O1 (stereo not given)	nt	nt	nt	i	nt	nt
COc1cccc(NC(=O)COC(=O)c2ccccc2C(=O)N(C)c2ccccc2)c1	i	i	i	nt	i[12.7 µM]	i
Cc1ccc(NC(=S)NNC(=O)c2c([N+](=O)[O-])c(C)nn2C)cc1	i	i	nt	i	i[12.7 µM]	i
O=C(Nc1ccc(Br)cc1Cl)c1cnccn1	i	i	nt	i	i	50µM
Fc1ccccc1CSc1nnc(-c2cnccn2)n1Cc1ccco1	i	i	?	i	i	i
COc1ccc(NC(=O)Cn2cnc3c(nc4n3CCCCC4)c2=O)cc1Cl	i	i	nt	nt	i	i
CC(C)Cc1nnc(NC(=O)CS(=O)(=O)Cc2ccccc2)s1	i	i	i	i	8.91µM	i
CC(=O)c1c(C)nc2ccccc2c1N	i	i	nt	i	i	i
C#CCOCCOCCOCCNc1nc(N2CCN(C(=O)[C@H](Cc3ccc(O)cc3)n3cc([C@@H](N)C(C)CC)nn3)CC2)nc(N2CCN(C(=O)[C@H](CCCCN)n3cc([C@@H](N)CC(C)C)nn3)CC2)n1 (stereo not given in full)	79.4µM	nt	i	i	i	nt
Cn1c(CNC(=O)C(Cc2ccccc2)NC(=O)c2cccc(F)c2)cc(=O)n(C)c1=O (stereo not given)	i	i	nt	i	i	i
CC1CCCCN1S(=O)(=O)c1ccc(C(=O)Nc2nnc(-c3ccccn3)o2)cc1 (stereo not given)	nt	i	nt	i	i	i
O=C(Nc1cc(=O)[nH]c2ncnn12)c1ccc(Cl)cc1Cl	i	i	i	i	8.9µM	79µM
Nc1nc(-c2ccco2)nn1S(=O)(=O)c1ccccc1	i	i	i	i	i	i
Cc1ccc(/C=N/c2sc3c(c2C#N)CCC3)o1	?	i	?	?	18µM	45µM
CN1CCC2(CC1)CCN(C(=O)c1cc(C(F)(F)F)cc(C(F)(F)F)c1)CC2	nt	nt	nt	i	i[12.7 µM]	nt
SMILES	BAZ2B inh	HP1b binding inh	L3MBTL1 inh	Sfp inh	G9a block	JMJD2A Tudor inh
Cc1ccc(C(C2=C(O)CC(C)(C)CC2=O)C2C(=O)CC(C)(C)CC2=O)s1 (stereo not given)	i	i	i	35µM	?	i
COC(=O)Cn1c(=O)c2c(nc3n2CCN3c2ccc(F)cc2)n(C)c1=O	i	i	nt	nt	i	i
CCOn1c(=O)c(=O)n(OC)c2ccccc21	i	i	nt	i	i	i
CC(=O)N(CN1C(=O)c2ccccc2C1=O)c1cccc(C)c1	i	i	i	i	i	i
CCOc1ccc(-c2nc3c(c(SCC(=O)N4CCCCC4)n2)Cc2cccc(OC)c2O3)cc1	i	i	nt	nt	i	i
O=C(Cn1cnc([N+](=O)[O-])n1)c1ccc(O)c(O)c1	79.4µM	i	nt	?	8.91µM	?
O=C(c1ccc2ccccc2n1)N1CCN(c2ccccc2)CC1	i	i	i	i	i	i
CN(C)c1ccc(S(=O)(=O)N2CCCCC2)cc1NC(=O)CCNC(=O)c1ccco1	i	i	i	nt	i[12.7 µM]	i
CCOC(=O)c1ccc(NC(=O)c2cc(=O)c3cc(CC)ccc3o2)cc1	i	i	nt	nt	i	i
Cc1ccc(N/N=C/c2ccc3c(c2)OCCO3)cc1Cl	i	?	i	i	8.9µM	?
N#Cc1nc(NCC(F)F)c2ncn(-c3cccc(Cl)c3)c2n1	nt	nt	nt	nt	nt	i
COc1ccc(NS(=O)(=O)c2ccc3oc4ccccc4c3c2)cn1	i	i	nt	56.2µM	i[12.7 µM]	i
COc1ccc(NS(=O)(=O)c2cc3[nH]c(=O)c(=O)[nH]c3cc2C)cc1OC	79.4µM	i	nt	nt	i	i
O=C1CNC(=S)N1Cc1ccccc1	i	i	i	i	i[12.7 µM]	i
O=C(Nc1ccc(Cl)c([N+](=O)[O-])c1)c1ccncc1	i	i	i	?	i	i
O=C(Cc1cccs1)N=Nc1c(O)[nH]c2ccccc12	i	i	nt	i	i	i
CSC1=C(C#N)C(CC(C)C)C(C(C)=O)=C(C)N1 (stereo not given)	i	i	i	i	50.1µM	i
O=C(CC1C(=O)NCCN1CC(c1ccccc1)c1ccccc1)NC1CC1 (stereo not given)	i	i	i	i	45µM	i
CSc1[nH]c(=O)c(C(=O)O)cc1C#N	50µM	i	nt	?	i[12.7 µM]	i
CC(C)C(C)/C=C/C(C)C1CCC2C3=CCC4CC(=O)CC[C@@]4(C)C3CC[C@]21C (stereo not given in full)	nt	nt	nt	i	nt	nt
O=C(C1=C(Nc2ccccc2)c2ccccc2S(=O)(=O)N1)c1ccccc1	i	?	i	89.1µM	25.1µM	?
COc1ccc(Cn2ccnc2)cc1[N+](=O)[O-]	i	i	i	i	i	i
CCCCN1CC(=O)N2[C@H](c3ccc(Cl)cc3)[C@@H]3C(=O)N(CC)C(=O)[C@@H]3[C@]2(C)C1=O	i	i	i	i	i	i
Nc1ccc2c(c1)Cc1cc(Cl)c(Cl)cc1-2	nt	i	nt	nt	nt	i
